Compounds with a hit are over-represented: about 2% of the library has one in this group of screens.
Yeast superoxide – yeast age-related superoxide inhibition as caloric restriction mimetic | S. cerevisiae aged cells, superoxide DHE fluorescence; active compounds read low | superoxide response (% of plate mean), % at 10 µM | hit rate 0.18% among 330,000 | AID 2690;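 active = superoxide response under a set limit, about three screen SD below normal, cut at about 65% in these data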;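 also: yeast aged for seven days with compound at 30 °C before DHE staining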
Platelet DG rel – platelet dense granule release activity. human platelet-rich plasma, SFLLRN dense granule ATP release, luminescence. inhibition, %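 (compounds screened at 7.5 µM in platelet-rich plasma)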. hit rate 0.22% among 300,000;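 active = mean replicate score, as percent of positive control, at or above 50; inconclusive = mean below 50 but at least one replicate at or above 50; inactive = mean and every replicate below 50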
Calb FLC – affects C. albicans growth with fluconazole | C. albicans CaCi-2 (fluconazole-resistant clinical isolate) + fluconazole, Alamar Blue growth, 48 h | growth inhibition, % (test concentration not listed) | hit rate 0.57% among 300,000 | AID 1979;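 active = growth inhibition above about 58% in most replicates, limit read from the data, passing the limit was not always enough; inconclusive = exactly half the replicates above a set limit; inactive = most replicates below a set limit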;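 also: all wells also contain fluconazole at 8 µg/ml as a sub-toxic cotreatment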
SKKanGAS inh – SKKanGAS growth inhibition; hit rate 1.3% among 300,000; AID 1662; S. pyogenes SKKanGAS, kanamycin growth, BacTiter-Glo, 6 h; inhibition, % at 7.5 µM;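 active = mean replicate score, as percent of positive control median, at least 50; inconclusive = mean below 50 but one replicate at or above 50; inactive = mean and every replicate below 50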;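 also: strain carries kanamycin resistance gene driven by streptokinase promoter and grows in 40 µg/ml kanamycin; loss of luminescence reflects streptokinase promoter inhibition or plain growth inhibition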
PolyA inhibitor – inhibitors of polyadenylation in S. cerevisiae | hit rate 0.02% among 300,000 | activity score, % at 12 µM | S. cerevisiae SKY197-pL101 polyadenylation reporter, beta-gal luminescence; efflux-impaired pdr1/pdr3 knockout yeast; score 100 = 6 SD above DMSO;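 active = lowest replicate activity score at least 50, where 100 means six control SD above control mean; inconclusive = lowest score under 50 but half or more replicates reach 50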;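 also: yeast exposed to compound for 9 h at 30 °C; higher score means more reporter readthrough which indicates perturbed polyadenylation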
A number is an active result; i = inactive; ? = inconclusive; nt = no result shown.

SMILES	Yeast superoxide	Platelet DG rel	Calb FLC	SKKanGAS inh	PolyA inhibitor
Cc1ccc(-c2ccc(/C=N\NC(=O)c3cc4c(ccc5ccccc54)o3)o2)cc1[N+](=O)[O-]	i	i	i	i	i
O=C(Nc1ncc(Cc2ccccc2)s1)c1cccs1	i	i	i	66	i
CC1CC(C)CN(S(=O)(=O)c2ccc(C(=O)N3CCOCC3)cc2)C1 (stereo unspecified)	i	i	i	i	i
O=C1C=C(Nc2cccc3cccnc23)c2ccccc2C1=O	i	i	101	63	i
COC(=O)Cc1c(C(=O)OC)nnn1-c1cccc(C(F)(F)F)c1	i	i	i	i	i
Cc1ccc(Cl)c(OCC(=O)Nc2ccccc2C(=O)NC2CC2)c1	i	52.9	i	i	i
CC(C)n1c(/C=C/[C@@H](O)C[C@@H](O)CC(=O)O)c(-c2ccc(F)cc2)c2ccccc21	i	i	i	i	i
CCOc1ccccc1NC(=O)CN(c1ccc(OC)cc1OC)S(=O)(=O)c1ccccc1[N+](=O)[O-]	i	i	i	i	i
Cc1ccc(C)n1-c1ccc(C(=O)N/N=C/c2ccncc2)cc1	i	i	i	i	i
CCOc1ccc(N(CC(=O)N2CCCC2)S(=O)(=O)c2ccc(Cl)cc2)cc1	i	i	i	i	i
CC1(C)Cc2c(cnn2-c2ccccc2)-c2c1c1ccccc1n2CC(O)CCl (stereo unspecified)	i	i	i	64	i
Cc1ccc(S(=O)(=O)/N=C2/C=C(Sc3ncn[nH]3)C(=O)c3ccccc32)c(C)c1	i	nt	nt	nt	nt
Cn1c(N)c(C(=O)COC(=O)CCc2nc3ccccc3s2)c(=O)n(C)c1=O	i	i	i	i	i
O=C(Nc1nc(-c2ccccn2)cs1)c1ccc(Br)s1	i	i	93	i	i
CCOC(=O)CNC(c1ccccc1)c1cc(Br)ccc1NC(=O)CCN1CCOCC1 (stereo unspecified)	i	i	111	i	i
O=[N+]([O-])c1ccc(Nc2nc(NC3CCCCC3)nc(N3CCCC3)n2)cc1	i	i	i	83	i
CCCc1cc(=O)oc2cc(OCC(=O)N3CCc4ccccc43)ccc12	i	74	i	i	i
COc1ccc(-c2cc(C3CCN(c4ccc(C(C)=O)cc4[N+](=O)[O-])CC3)[nH]n2)cc1	i	i	i	83	i
COC(=O)c1c(NC(=O)c2ccc([N+](=O)[O-])o2)sc2c1CCN(C(C)C)C2	i	i	i	57	i
CC1CCCN(C(=O)C2CCN(S(=O)(=O)c3cccc4nonc34)CC2)C1 (stereo unspecified)	i	i	i	i	i
COc1ccc(-c2nn3c(-c4ccccc4)nnc3s2)cc1	i	i	i	i	i
O=C(c1ccc(-c2ccccc2)cc1)N1CCN(C(=O)c2ccco2)CC1	i	i	i	i	i
CCC1(C)N=C(N)Nc2nc3cc(C)c(C)cc3n21 (stereo unspecified)	64	i	nt	i	i
CC1=NN(c2ccc([N+](=O)[O-])cc2)C(=O)/C1=C\N(C)C	i	i	i	56	i
Cc1ccc(C(=O)OCC(=O)NC(=O)c2ccccc2)o1	i	i	nt	i	i
SMILES	Yeast superoxide	Platelet DG rel	Calb FLC	SKKanGAS inh	PolyA inhibitor
COC(=O)c1ccc(N2CCN(C(=O)C3CC3)CC2)c([N+](=O)[O-])c1	i	i	i	i	i
S=c1[nH]nc(C2CCCCC2)n1/N=C/c1cccc(Cl)c1Cl	i	i	i	58.6	i
CCNC(=S)NNC(=O)c1cc(-c2ccc(OC)cc2)nc2ccccc12	i	111	99	i	i
CCn1nc(C)cc1-c1nnc(SCC(=O)Nc2ccccc2)n1CCCOC	i	i	i	i	i
O=C(NNC(=O)c1cc(-c2ccc(Cl)cc2Cl)nc2ccccc12)Nc1ccccc1	i	i	i	74	i
CCc1nnc(NC(=O)c2nc(S(=O)(=O)Cc3cccc(C)c3)ncc2Cl)s1	i	i	i	i	i
Cc1nc2sccn2c(=O)c1S(=O)(=O)NCC(C)c1ccccc1 (stereo unspecified)	i	58	i	i	i
COc1cccc(-c2nc(NC(C)C)c3ccccc3n2)c1O	i	i	85.5	i	i
CCN(C(=O)c1ccc2c(=O)n3c(nc2c1)CCCCC3)c1ccccc1C	i	i	i	i	i
NS(=O)(=O)c1ccc(CNC(=O)c2scc3c2CCCC3)cc1	i	i	i	i	i
O=c1cc(-c2ccc([N+](=O)[O-])cc2)c2ccc(O)cc2o1	i	i	i	i	i
O=C(Nc1nc(N2C(=O)c3ccccc3C2=O)n(-c2ccccc2)n1)c1ccc(Cl)cc1	i	nt	i	56.3	i
O=C(COc1ccccc1)OCc1csc(Nc2ccccc2)n1	i	i	?	i	i
COc1cccc(CNC(=O)c2nnn(CC(=O)Nc3ccc4c(c3)OCO4)c2N)c1	i	i	i	i	i
NC(=O)c1ccc(NC(=O)COC(=O)/C=C/c2ccc3c(c2)OCO3)cc1	i	i	i	i	i
CC1(C)CN(c2ccccc2)N(C(=O)c2ccc(C#N)cc2)C1=O	i	i	85	i	i
Cc1ccc(-n2c(SCC(=O)NC3CCS(=O)(=O)C3)nc3ccccc3c2=O)cc1C (stereo unspecified)	i	i	i	i	i
Cc1occc1C(=O)N/N=C/c1ccc2c(c1)OCO2	i	126	i	i	i
COC(=O)CN(c1ccccc1)S(=O)(=O)c1cc(Br)ccc1OC	i	i	i	i	i
O=C(COc1ccc(Cl)cc1Cl)OCn1nnc2ccccc2c1=O	i	i	i	i	i
CN(C(=O)CSc1nnc(-c2ccco2)o1)C1CCCCC1	i	i	95	i	i
O=C(Nc1nnc(C2=COCCO2)o1)c1cccc(Br)c1	i	i	?	100	i
Cn1cc(CCNC(=O)C2CCC(=O)N(CCc3ccc(Cl)cc3)C2)cn1 (stereo unspecified)	i	i	i	i	i
COc1cccc(OCCNC(=O)c2cccc(OC)c2)c1	i	53	i	i	i
O=C(O)c1cccc(CN2C(=O)c3ccccc3C2=O)c1	i	i	i	i	i
SMILES	Yeast superoxide	Platelet DG rel	Calb FLC	SKKanGAS inh	PolyA inhibitor
C/C(=N/NC(=O)c1cc2ccccc2cc1O)C1C(=O)c2ccccc2C1=O	i	i	i	83	i
CC(OC(=O)c1oc2ccccc2c1COc1ccccc1)C(N)=O (stereo unspecified)	i	i	109.2	i	i
Cn1cc(S(=O)(=O)N2CCCC2)cc1C(=O)NCc1ccccc1	i	i	i	i	i
COC(=O)c1ccc2[nH]c3cccc(/C(=C/c4ccccc4)c4ccccc4)c3c2c1	i	i	i	94.3	i
C=C(C)C1Cc2nc(N)nc(C)c2C1 (stereo unspecified)	i	i	i	i	i
Cc1ccc(S(=O)(=O)/N=C2\C=C(Nc3ccc(O)cc3)C(=O)c3ccccc32)cc1	i	nt	nt	nt	nt
Cc1cccc(-c2oc3ccccc3c2C#CCCO)c1	i	i	i	i	i

Source: PubChem (several laboratories)
